We go through 55 compounds from ChEMBL document CHEMBL3988442, “University of Dundee, Small-Polar-MMV Screening Library” (2021).

Structures are written as SMILES. In all, about 69,000 compounds went through this assay and about 420 (0.61%) showed an effect of 50% or more. For the sample, strong results were picked, then their nearest neighbours and some compounds at random.

This assay has as its target T1, Histidine--tRNA ligase (Leishmania infantum) (UniProt A4I591).
T1 sequence (whole entry): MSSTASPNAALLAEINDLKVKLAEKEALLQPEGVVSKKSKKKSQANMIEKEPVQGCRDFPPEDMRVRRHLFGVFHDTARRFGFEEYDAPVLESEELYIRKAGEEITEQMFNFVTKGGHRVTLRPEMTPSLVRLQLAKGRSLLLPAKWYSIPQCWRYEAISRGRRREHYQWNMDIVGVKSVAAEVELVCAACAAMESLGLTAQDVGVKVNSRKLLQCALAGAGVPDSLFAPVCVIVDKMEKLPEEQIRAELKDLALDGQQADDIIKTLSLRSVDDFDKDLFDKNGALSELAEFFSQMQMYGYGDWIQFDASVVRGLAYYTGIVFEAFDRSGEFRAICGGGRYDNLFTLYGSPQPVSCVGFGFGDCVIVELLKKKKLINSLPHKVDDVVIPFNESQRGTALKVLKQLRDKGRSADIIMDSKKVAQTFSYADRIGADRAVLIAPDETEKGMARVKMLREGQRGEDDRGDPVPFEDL
As to the kind of experiment: Leishmania infantum Histidine tRNA synthetase (LdHisRS). It is filed as functional. Also on record: scale not given: in the data most compounds retested in dose-response had high values. The following applies: 30 µM.
For the compound `CCC(=O)Nc1ccc2c(c1)C1(CCOCC1)CN2CCOC`, the Percent Effect turned out to be 46%.
To `Cc1cnc(C(=O)N2CCC(COCc3ccccc3)C2)cn1` (stereo not given) belongs 2.67%; to `CN(C)C(=O)[C@H]1C[C@H]2OCC[C@H]2N(Cc2ccc3c(c2)OCO3)C1`, 29.4%; to `COCCN1C[C@H]2CN(C(=O)c3ccno3)CCN2C1=O`, 11.1%.
To `COc1ccccc1C1CC(=O)Nc2c1c(=O)[nH]n2C(C)C` (stereo not given) belongs 16.5%.
To `Cn1nc2c(cc1=O)CN(Cc1coc(-c3cccc(F)c3)n1)CC2` belongs 90.3%; to `O=C(Nc1c(N2CCCC2)cccc1N1CCCC1)c1cnccn1`, 30.8%; to `CC(Cn1cccn1)NC(=O)C1=Cc2ccccc2OC1` (stereo not given), 16%.
Regarding `Cn1cc(NC(=O)NCc2ccoc2)ccc1=O`, the Percent Effect is 120%.
As for `Cn1ccnc1CN1CCN(c2ncnc3ccsc23)CC1`, the Percent Effect is 11%.
Then `Cc1nn(CCC#N)c(C)c1[C@@H]1C=C[C@@H](NCc2ccc(F)cc2)C1`, with 25%.
For `Cc1cnccc1NCCNC1CCSCC1`, the Percent Effect is 17.1%.
Then `O=C(NCc1cnn2cccnc12)c1cccc(CC2CCNCC2)c1`, with 60%.
With `Cc1nc(O)cc(CCNC(=O)CC[C@@H]2CCCN3CCCC[C@H]23)n1`, the Percent Effect worked out at 5.38%.
Then `COc1cccn(CC(=O)N(C)CCCOc2c(C)cccc2C)c1=O`, with 110%; and `CN(Cc1nccs1)c1nccc(N2CCN[C@H]3CS(=O)(=O)C[C@H]32)n1`, with 14.5%.
Then `CC(C)[C@H](NS(C)(=O)=O)C(=O)NCc1cc(-c2ccco2)n[nH]1`, with 54.3%; and `CC(C(=O)Nc1ccnn1C(C)C)N1CCc2nn(C)c(=O)cc2C1` (stereo not given), with 25%.
To `CC1=N[C@@]2(CC[C@@H]3CN(CC(=O)N(C)C)C[C@@H]32)C(=O)N1CC1CC1` belongs 23.1%; to `CN1CCN(Cc2cccc(NCc3cc[nH]n3)c2)CC1`, 12.3%.
As for `Cc1cc(=O)n(C)cc1NC(=O)Cc1cc(F)ccc1F`, the Percent Effect came to 107%.
Regarding `CNc1nc2c(s1)C(c1cc(Cl)ccc1F)CC(=O)N2` (stereo not given), the Percent Effect was 42.5%.
To `Cn1cc(NC(=O)N2CCC(c3ccccc3)CC2)ccc1=O` belongs 102%; to `O=C1[C@@H]2CCN(Cc3ccoc3)C[C@@H]2OCCN1Cc1cccnc1`, 15.3%; to `Cc1cnc(N2CCN(C)CC2)nc1-c1ccnn1C`, 7.84%.
To `CN(C)C[C@H]1C[C@@H]2CN(C(=O)c3ccco3)C[C@@H]2O1` belongs 10.3%.
As to `CS(=O)(=O)N1C[C@@H](NC(=O)c2ccno2)[C@@H]2OCCC[C@@H]21`, the Percent Effect amounted to -4.54%.
To `Cc1cccc(CN2C(=O)CO[C@@H]3CN(Cc4cnn(C)c4)C[C@H]32)c1` belongs 23.1%; to `Nc1cccnc1N1CCCCCC1`, 58.3%.
As for `N#Cc1ccc(C(=O)N2CC[C@H]3[C@H]2CCN3CC2CCOCC2)cc1`, the Percent Effect was found to be -5.77%.
Regarding `NC(=O)c1ccc(N2CCCCC2)c(NC(=O)c2ccc(F)cc2F)c1`, the Percent Effect worked out at 18.3%.
To `Nc1cc(-c2nccnc2N2CCCC2)c2cc[nH]c2n1` belongs 20.2%; to `O=C(NCc1cccnc1)[C@H]1C[C@@H]2CCN(c3ccncn3)C[C@H]2O1`, 15.3%; to `O=C(C1CCCCC1)N1C[C@@H]2CCN(c3cnccn3)C[C@@H]2C1`, 46.8%.
Then `CCn1ncnc1C1CC(=O)NCc2nc(N3CCCC3)sc21` (stereo not given), with 15.7%.
Turning to `O=C1COC2(CCN(Cc3ccoc3)CC2)CN1CCn1cccn1`, the Percent Effect is 21.4%.
Then `CC(C)NC(=O)[C@]12COC[C@H]1CN(Cc1cnn(C)c1)C2`, with 12.5%; and `CCOCC(O)CNc1cncc(Br)c1` (stereo not given), with 46.6%.
For the compound `COc1ccccc1-n1cc(CN2CCN(C)[C@@H]3CS(=O)(=O)C[C@@H]32)cn1`, the Percent Effect is 17.1%.
To `c1cncc(NCCCNC2CCSC2)c1` (stereo not given) belongs 28.6%.
Then `Cn1nc2c(cc1=O)CN(CC(=O)Nc1cc(C(C)(C)C)no1)CC2`, with 112%.
Turning to `O=C1CC(c2cccnc2)c2c(c(C(=O)O)cn2-c2ccccc2F)N1` (stereo not given), the Percent Effect stood at 20.6%.
To `COc1ccc(Oc2cc(CN)ccn2)cc1` belongs 32.5%; to `Cc1nc(CN2C[C@@H]3CN(C(=O)c4cccn4C)C[C@@H]3C2)cs1`, -1.92%; to `CN1CCN(C(=O)c2cc(-c3ccco3)cs2)CC1`, 30%.
Then `CCc1nccn1-c1cccc(C2CCCN(C3CCCCC3)C2)n1` (stereo not given), with 42%.
Then `Cn1cc(NS(=O)(=O)c2ccc(F)c(F)c2)ccc1=O`, with 47.3%; and `Cn1cc(NC(=O)c2cc[nH]n2)cc(Cl)c1=O`, with 10.3%.
Regarding `C[C@H]1C(=O)NC[C@H]2CN(Cc3cccc(F)c3)C[C@H]21`, the Percent Effect turned out to be 15.6%.
`Cc1cc(=O)n(C)cc1NC(=O)NCc1cccc(F)c1`: the Percent Effect is 107%.
Then `CCN1C[C@H]2C3(CCN(S(C)(=O)=O)CC3)CC[C@@]2(C(=O)N(C)C)C1`, with 12%; and `O=C(c1ccco1)N1CC[C@@H]2O[C@@H](COCC3CCOCC3)CC[C@@H]21`, with -0.84%; and `CCCn1nc2c(cc1=O)CN(CCS(C)(=O)=O)CC2`, with 40.5%.
To `COc1cccn(CC(=O)N(C)CCSC)c1=O` belongs 32%; to `O=C(c1cncc(N2CCC3(CCNCC3)CC2)n1)N1CCCC1`, 18.4%.
